S1P3 antagonist: antagonists of human S1P3 receptor; Q99500; CHO S1P3 NFAT-BLA reporter, FRET fluorescence, antagonist mode; inhibition, % at 4.98 µM; 170,000 compounds, 0.27% hits; AID 485;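 active = inhibition above the plate cutoff, the mean inhibition of test wells on that plate plus 3 SD, cut at about 28% in these data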;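 note: cells challenged with S1P at its EC80 of 0.8 µM; blue over green emission ratio from cleaved BLA substrate after 4 h stimulation; 0% = S1P-stimulated wells and 100% = unstimulated DMSO-only wells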
Target sequence (Q99500 whole entry, looked up): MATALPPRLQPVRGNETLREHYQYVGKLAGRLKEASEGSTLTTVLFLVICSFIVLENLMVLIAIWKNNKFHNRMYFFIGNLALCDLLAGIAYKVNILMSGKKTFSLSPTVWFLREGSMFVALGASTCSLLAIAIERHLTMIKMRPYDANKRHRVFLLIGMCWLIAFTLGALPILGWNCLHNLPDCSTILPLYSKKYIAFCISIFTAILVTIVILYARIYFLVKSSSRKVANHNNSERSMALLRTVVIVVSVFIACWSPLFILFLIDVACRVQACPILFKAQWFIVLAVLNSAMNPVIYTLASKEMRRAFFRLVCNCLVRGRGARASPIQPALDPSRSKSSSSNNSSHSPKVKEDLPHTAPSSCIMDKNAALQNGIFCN
S1P4 ag: activates the human S1P4 receptor. S1P4-expressing cell line, agonist reporter assay. O95977. activation, % at 4.98 µM. 220,000 compounds, 0.35% hits; in the data active = activation above about 11%;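 note: 0% = DMSO vehicle and 100% = reference agonist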
S1P4 antagonist: blocks the human S1P4 receptor; AID 1510; O95977; 220,000 compounds, 0.26% hits; inhibition, % at 4.98 µM; S1P4-expressing cells, antagonist mode, reporter read-out; in the data active = inhibition above about 29%;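 note: 0% = wells stimulated with agonist and 100% = vehicle wells without agonist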
EP2 antag: inhibitors of human EP2 prostaglandin E2 receptor. C6 glioma cells expressing human EP2, cAMP TR-FRET; cells stimulated with saturating PGE2. inhibition, % at 25 µM. 260,000 compounds, 0.52% hits. AID 1422. P43116;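 active = percent inhibition above 40 after rounding to a whole number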;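 note: rat C6 glioma host cells with rolipram phosphodiesterase inhibitor present; the protocol text gives 20 µM as final concentration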
INS promoter inh: TRM-6 insulin promoter activity inhibition; inhibition, % at 2 µM; TRM-6 cells (human fetal islet line), insulin promoter-eGFP reporter, imaging; reporter expression induced with tamoxifen; 130,000 compounds, 0.9% hits;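 active = inhibition above the mean plus 3 SD, with well images judged a real hit on visual review, cut at about 60% in these data, passing the limit was not always enough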
EP2 modulator: EP2 receptor (human) modulation | P43116 | EP2-expressing cells, cAMP HTRF FRET, PGE2 co-stimulation | induction, % at 25 µM | 260,000 compounds, 0.83% hits | AID 940;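 active = compounds whose cAMP rise, as percent of the full-agonist control response, exceeds 60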;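 note: rat C6 glioma line stably carrying human EP2 under a CMV promoter; the protocol text gives 20 µM as final concentration; 100% = response of wells given 1 µM PGE2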
EP2 cAMP induct: EP2 receptor cAMP induction, counter-screens negative; shares compounds with EP2 modulator; C6 glioma EP2 cells, cAMP HTRF induction; plus low (about EC15) PGE2 agonist; calls only at 20 µM (by protocol); 1,300 compounds, 47% hits; AID 1080;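 active = cAMP induction above 50% in the main assay while under 30% in all four parallel counter assays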;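 note: rat C6 glioma cells stably expressing human EP2 receptor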
* marks the source's active call; other numbers are inactive results; i = inactive; / = no result given; + = active, no number. This is a sample that favours compounds with a hit; in the whole collection about 2.4% have one here.

SMILES	S1P3 antagonist	S1P4 ag	S1P4 antagonist	EP2 antag	INS promoter inh	EP2 modulator	EP2 cAMP induct
CCc1nc(SCC(=O)Nc2ccc(N(C)C)cc2)c2c(C)c(C)sc2n1	/	/	/	10	/	-2	/
COc1nccnc1NS(=O)(=O)c1ccc(NC(=S)NC(=O)c2ccc(F)c(F)c2)cc1	-4	0	-26	7	39	-9	/
CCC(C)OC(=O)Cn1cnc2sc(-c3ccccc3)cc2c1=O (stereo unspecified)	/	/	/	9	/	-59	/
Cc1nc2c(-c3ccccc3)c(C)nn2c(NCCN2CCOCC2)c1C	/	/	/	/	/	-40	/
Cc1cc(C)n(-c2nc(C)nc3c2cnn3-c2ccccc2)n1	-6	0	4	/	/	67*	+
CCNC(=S)N(Cc1ccc(OC)cc1)Cc1cc2cc(CC)ccc2[nH]c1=O	/	/	/	4	/	-3	/
CCOC(=O)c1ccc2nc(C(F)(F)F)[nH]c(=O)c2c1	-15	0	2	13	29	73*	i
COC(=O)c1c(NC(=O)c2cccs2)sc2c1CCC(C)C2 (stereo unspecified)	-19	-1	0	10	/	64*	i
Cc1cccc(C)c1OC(=O)C(c1ccccc1)c1ccccc1	-18	1	-13	19	-7	66*	i
CC(=O)c1ccc(S(=O)(=O)NCCCC(=O)NCCc2ccccn2)cc1	14	1	7	0	/	71*	i
COc1ccc(C(c2nnnn2Cc2cccs2)N2CCN(C(=O)c3ccco3)CC2)cc1OC (stereo unspecified)	/	/	/	12	/	-23	/
C=CCc1cccc(/C=N/c2nc3ccccc3n2CC)c1O	0	3	-1	2	/	84*	i
COc1ccc(CNCCNC(=O)c2ccco2)c(OC)c1	/	/	/	11	/	-36	/
O=C(NCCCO)C1CCCN(S(=O)(=O)c2ccc(Cl)cc2)C1 (stereo unspecified)	/	/	/	17	/	21	/
COc1ccccc1NC(=O)N(CCc1ccccc1)Cc1cc2ccc(C)cc2[nH]c1=O	/	/	/	10	/	-13	/
Cc1cc2c3c(c1)C1(SCC(=O)N1c1ccc(F)cc1)C(=O)N3C(C)(C)CC2C (stereo unspecified)	/	2	-4	3	18	67*	i
CN(C)c1ccc(-n2cccc2/C=C/[N+](=O)[O-])cc1	2	1	21	26	23	-86	/
CCOP(=O)(OCC)c1nc(-c2ccc(F)cc2)oc1NCc1ccccc1	6	2	5	1	/	72*	+
CC(=O)Nc1nnc(CCN2CCCCC2)s1	/	-1	-8	5	-3	72*	i
Cc1ccc(CN2C(=O)/C(=C\c3ccc(C(=O)NCc4cccnc4)cc3)Oc3ccccc32)cc1	-1	5	-12	13	30	85*	+
COC(=O)c1ccc(Cn2cc([N+](=O)[O-])cn2)o1	/	/	/	8	/	-22	/
COc1cc2cc3c(N)c(C(=O)NCc4cccs4)sc3nc2cc1OC	/	/	/	28	/	-89	/
O=C(Nc1ccc2oc(-c3ccncc3)nc2c1)c1c(F)c(F)c(F)c(F)c1F	-3	-5	-12	14	31	15	/
Cc1ccc(S(=O)(=O)c2c(C)cc(C)nc2N2CCCCC2)cc1	-11	-1	-1	8	/	70*	+
COc1ccc(-c2cc(C(F)(F)F)nc(NCc3ccco3)n2)cc1OC	/	0	-11	5	/	67*	+
SMILES	S1P3 antagonist	S1P4 ag	S1P4 antagonist	EP2 antag	INS promoter inh	EP2 modulator	EP2 cAMP induct
O=c1c(C=NCc2ccccc2)c(NCc2ccccc2)nc2ccccn12	-21	1	-17	5	/	80*	+
Cc1nnc(SCc2ccc(C(C)(C)C)cc2)n1N	/	/	/	8	/	-7	/
Cc1cccnc1N(C(=O)Nc1cccc(Cl)c1)C1=NCC(C)(C)S1	-1	2	-15	3	7	70*	+
COc1ccc(-c2nc3ccccc3n2Cc2ccccc2)cc1	/	3	-3	13	1	69*	+
COc1ccc2[nH]c(=O)c(C(c3nnnn3C3CCCC3)N3CCCC3)cc2c1 (stereo unspecified)	/	/	/	14	/	-6	/
Cc1cc(C)c2cc(C)c(SCC(=O)NCc3ccco3)nc2c1	-8	1	-5	7	/	77*	+
CCCCOP(=O)(OCCCC)C(Nc1ccccc1)c1ccc2c(c1)OCO2 (stereo unspecified)	22	1	-7	6	-23	70*	i
c1ccc(-c2nn3c(C4CCCCC4)nnc3s2)cc1	/	0	-6	3	/	73*	+
COc1cc(C=O)ccc1OC(=O)c1ccc(C(C)C)cc1	-11	-1	-6	6	/	74*	i

Screening data deposited in PubChem by several laboratories.
